Source: PubChem BioAssay (National Center for Advancing Translational Sciences (NCATS))
Only some compounds are listed: those with a hit (about 2.4% of all), similar ones and a draw of the others.
D2 ag-1 = agonists of human D2 dopamine receptor (beta-arrestin); DiscoveRx PathHunter D2 beta-arrestin, luminescence, 90 min; 100% = 57 uM dopamine signal; activation, % (concentration not given with the values); AID 624465; 0.084% of 360,000 active; P14416; in the data active = activation above about 40%; inconclusive = between about 15% and that limit
Target sequence (P14416 whole entry, looked up): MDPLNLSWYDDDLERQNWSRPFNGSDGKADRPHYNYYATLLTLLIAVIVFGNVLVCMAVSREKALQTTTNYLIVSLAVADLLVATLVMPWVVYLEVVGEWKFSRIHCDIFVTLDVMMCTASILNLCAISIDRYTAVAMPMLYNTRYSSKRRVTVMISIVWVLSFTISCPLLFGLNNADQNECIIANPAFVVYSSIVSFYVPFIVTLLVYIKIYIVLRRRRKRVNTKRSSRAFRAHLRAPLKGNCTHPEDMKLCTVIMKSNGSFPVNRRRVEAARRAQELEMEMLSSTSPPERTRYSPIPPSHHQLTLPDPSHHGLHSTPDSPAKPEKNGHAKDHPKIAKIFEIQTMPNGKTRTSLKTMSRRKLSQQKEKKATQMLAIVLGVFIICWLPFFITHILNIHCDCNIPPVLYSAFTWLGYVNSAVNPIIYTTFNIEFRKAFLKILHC
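Agonist mode: compounds alone added to overnight-plated D2 PathHunter cells for 90 min at 37 C, with 57 uM final dopamine (EC100) defining full response. Beta-arrestin recruitment detected by chemiluminescent reagent, read after 1 h at ambient temperature.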
D2 antagonist = D2 dopamine receptor (human) antagonism | HEK293 TREx D2 cells, calcium flux, dopamine EC80 | AID 485344 | 2% of 340,000 active | inhibition, % at 10 µM; in the data active = inhibition above about 30%; inactive = below that, where a call was filed; also: 0% is about no effect
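Calcium mobilization kinetics were recorded at 1 s intervals in tetracycline-induced HEK293 T-REx D2 cells, first for 180 s after compound addition and then 180 s after EC80 dopamine.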
D2 PAM-1 = positively modulates the human D2 dopamine receptor allosterically. P14416. HEK293 T-REx D2, calcium flux, EC20 dopamine potentiation. potentiation, % at 10 µM. 0.34% of 340,000 active;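 active = potentiation over 3 SD above the plate norm, cut at about 30% in these data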; also: 0% is about no effect
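Tetracycline-induced Hek293 Trex D2 cells, force-coupled to calcium, loaded with no-wash calcium dye. Compound added with 180 s kinetic read for agonism, then EC20 dopamine and a further 180 s read for potentiation.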
D2 PAM-2 = potentiates the human D2 dopamine receptor allosterically. P14416. DiscoveRx D2 beta-arrestin cells, luminescence, 90 min; 100% = 57 uM dopamine signal. potentiation, % (test concentration not listed). 0.23% of 360,000 active. AID 624464; in the data active = potentiation above about 50%; inconclusive = mostly about 30% to 49%
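PathHunter beta-arrestin assay in DiscoveRx D2 cells. Compounds were added with an EC20 of dopamine (50 nM final) for 90 min at 37 deg C. Luminescence was read 1 h after detection reagent, with 57 uM dopamine as the EC100 control.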
D2 ag-2 = activates the human D2 dopamine receptor | AID 485358 | HEK293 T-REx D2 cells, calcium flux agonist mode | 0.53% of 340,000 active | P14416 | activation, % at 2 µM;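 active = activation over 3 SD above normal in the single-dose calcium agonist read, cut at about 30% in these data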; also: 0% is about no effect
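Calcium-flux readout, 1 cycle/sec over 180 s following compound pin transfer, in inducible HEK293 Trex D2 cells (force-coupled); dopamine controls included. Positive calcium responses during this window marked compounds as potential agonists.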
An asterisk follows results filed as active.

What do the screens show for `CC12CCC(C(=O)N3CCN(c4ccccc4)CC3)(CC1=O)C2(C)C` (stereo not drawn)?
D2 ag-1: 2; D2 antagonist: 16; D2 PAM-1: -7; D2 PAM-2: 9; D2 ag-2: 0

Results for COc1cccc(CN(Cc2ccccc2F)S(=O)(=O)c2ccc(S(=O)(=O)NCc3ccccc3)cc2)c1 ?
D2 ag-1: 3; D2 antagonist: 43*; D2 PAM-1: 4; D2 PAM-2: -8; D2 ag-2: 2

How did COc1ccccc1/C=C/CN1CCC(Oc2cc(C(=O)NC3CC3)ccc2OC)CC1 do in these assays?
D2 ag-1: -5; D2 antagonist: 59*; D2 PAM-1: -20; D2 PAM-2: 1; D2 ag-2: -1

How did COC(=O)c1ccc(CN2C(=O)c3ccccc3C2=O)cc1 do in these assays?
D2 ag-1: 1; D2 antagonist: -10; D2 PAM-1: 3; D2 PAM-2: 1; D2 ag-2: 0

What do the screens show for `CCN(CC(=O)Nc1cc(Cl)ccc1C)C(=O)CCOc1ccccc1C`?
D2 ag-1: -3; D2 antagonist: 31*; D2 PAM-1: -14; D2 PAM-2: -36; D2 ag-2: 0

What do the screens show for `CCn1c2ccccc2c2nnc(N3CCN(c4ccc(OC)cc4)CC3)nc21`?
D2 PAM-1: 12; D2 ag-2: 0

What do the screens show for `COc1ccccc1C1CCN(Cc2cccc([N+](=O)[O-])c2)CC1`?
D2 ag-1: -2; D2 antagonist: 110*; D2 PAM-1: -27; D2 PAM-2: -28; D2 ag-2: 0

What do the screens show for `COc1ccc(CNC(=O)c2cc(-c3cccs3)nc3ccccc23)c(OC)c1`?
D2 PAM-1: -4; D2 ag-2: -1

How did O=C(NCC(=O)N1CCCC1)NN=Cc1ccccc1O do in these assays?
D2 ag-1: -3; D2 PAM-2: -6

What do the screens show for `CCOC(=O)c1c(C)[nH]c(C)c1S(=O)(=O)NCC1CCN(Cc2ccc(C)cc2)CC1`?
D2 ag-1: -2; D2 antagonist: 87*; D2 PAM-1: -24; D2 PAM-2: -32; D2 ag-2: 0

How did CCOC(=O)c1ccc2c(c1)N(CC(=O)N1CCCC1)C(=O)C(C)(C)O2 do in these assays?
D2 ag-1: -3; D2 antagonist: -2; D2 PAM-1: 45*; D2 PAM-2: -15; D2 ag-2: 0

Results for COc1ccc(Cc2nc(-c3ccncc3)no2)cc1 ?
D2 ag-1: -1; D2 antagonist: -20; D2 PAM-1: 5; D2 PAM-2: 51*; D2 ag-2: -1

How did COc1cc2c(cc1OC)CN(Cc1ccc(C)cc1)CC2 do in these assays?
D2 ag-1: 0; D2 antagonist: 56*; D2 PAM-1: -27; D2 PAM-2: -17; D2 ag-2: 0

How did CCOC(=O)c1ccc(CN(Cc2ccc(F)cc2)S(=O)(=O)c2ccc(F)c(C(=O)Nc3ccc(Cl)cc3F)c2)cc1 do in these assays?
D2 PAM-1: -22; D2 ag-2: 0

How did COc1cc(OC)c(NC(=O)Cn2c(=O)cc(C(F)(F)F)c3c(C)nn(C)c32)cc1Cl do in these assays?
D2 PAM-1: -3; D2 ag-2: 0

Results for CCn1cc(C(=O)NCc2ccc(Cl)cc2)c(=O)c2cc(S(=O)(=O)N(C)C)ccc21 ?
D2 ag-1: -5; D2 antagonist: 32*; D2 PAM-1: 0; D2 PAM-2: 0; D2 ag-2: -1

How did C[C@H](NC(=O)N1CCn2c1nc1ccccc12)C(=O)NC1CC1 do in these assays?
D2 ag-1: 0; D2 antagonist: 67*; D2 PAM-1: -11; D2 PAM-2: -7; D2 ag-2: 1

What do the screens show for `COC(=O)C(CC(C)C)N1CCC(=O)c2ccccc2S1(=O)=O` (stereo not drawn)?
D2 ag-1: 0; D2 antagonist: 52*; D2 PAM-1: 8; D2 PAM-2: -7; D2 ag-2: -1

What do the screens show for `CN(C)CCCCOc1ccccc1-c1ccccc1`?
D2 ag-1: -1; D2 antagonist: 71*; D2 PAM-1: -28; D2 PAM-2: -21; D2 ag-2: 4

Results for COc1ccccc1NC(=O)CSc1ccc(-c2ccccn2)nn1 ?
D2 ag-1: -3; D2 antagonist: 14; D2 PAM-1: -4; D2 PAM-2: 4; D2 ag-2: -1

What do the screens show for `CC(C)(C)CC(=O)Nc1nnc(SCC(=O)N2CCCCC2)s1`?
D2 ag-1: -3; D2 antagonist: -7; D2 PAM-1: 32*; D2 PAM-2: 2; D2 ag-2: 0

What do the screens show for `CCOc1cc(C(=O)Nc2cc3c(cc2N2CCCC2)n(C)c(=O)c(=O)n3C)cc(OCC)c1OCC`?
D2 PAM-1: 2; D2 ag-2: 0

What do the screens show for `CCCSCCCNC(=O)c1sc2nc(C)cc(C)c2c1-n1cccc1`?
D2 PAM-1: 3

What do the screens show for `Cc1ccc(NC(=O)CN2C(=O)C(c3ccccc3)=NC2(C)C)cc1C`?
D2 PAM-1: 10; D2 ag-2: 0

How did COc1ccc(C(=O)N2CCCCC2c2cc(C(=O)NCc3ccccc3)no2)cc1 (stereo not drawn) do in these assays?
D2 ag-1: -3; D2 PAM-2: -8

How did Cc1ccc(S(=O)(=O)NC(=O)COc2ccc([N+](=O)[O-])cc2)cc1 do in these assays?
D2 ag-1: -2; D2 antagonist: -16; D2 PAM-1: -1; D2 PAM-2: -12; D2 ag-2: 1

Results for O=c1c2ccccc2nc(-c2ccoc2)n1CCc1ccccc1 ?
D2 ag-1: -3; D2 antagonist: 2; D2 PAM-1: 62*; D2 PAM-2: 0; D2 ag-2: 0

What do the screens show for `Cc1cccc(N2C(=O)C(CC(=O)Nc3ccc(F)cc3)N(C3CCCC3)C2=O)c1` (stereo not drawn)?
D2 PAM-1: -14; D2 ag-2: 0

Results for CCOc1cc(-c2nc3c(c(CC)nn3-c3ccccc3)c3cc(OC)c(OC)cc23)ccc1O ?
D2 PAM-1: -12

How did O=C(O)c1ccc(N2CCCS2(=O)=O)cc1 do in these assays?
D2 ag-1: -2; D2 antagonist: 34*; D2 PAM-1: -1; D2 PAM-2: 5; D2 ag-2: 0

Results for Cc1ccc(C(=O)N2CCC(c3c[nH]c4ccccc34)(c3c[nH]c4ccccc34)CC2)cc1 ?
D2 PAM-1: 5; D2 ag-2: -1

What do the screens show for `c1nnc(-c2ccc3c(c2)OCO3)o1`?
D2 ag-1: 4; D2 antagonist: 31*; D2 PAM-1: -2; D2 PAM-2: 5; D2 ag-2: 1

How did Cc1cc(S(=O)(=O)Nc2ccc(-c3ccc(N4CCCCCC4)nn3)cc2)c(C)cc1Cl do in these assays?
D2 PAM-1: 0; D2 ag-2: 1

How did COc1ccc(C(=O)NCCCC2CCCC2)cc1OC1CCN(C(C)C)CC1 do in these assays?
D2 ag-1: -1; D2 PAM-2: -21

Results for Cc1ccc(-n2cnc3cc(C(=O)NCc4ccccc4Cl)ccc32)c(C)c1 ?
D2 PAM-1: 5; D2 ag-2: 0
